aSyn 5UTR act: Activators working through SNCA 5'UTR binding (MLPCN); alpha-synuclein 5'UTR reporter, activators screen; 300,000 tested, 7.1% active; activity score, % (tested at 7.5 µM), hits read low; in the data active = activity score below about -60%
Active calls of the source: *. These entries were drawn from the full list.

SMILES	aSyn 5UTR act
CC1CCCCN1C(=O)CSc1nc2ncccc2[nH]1 (stereo unspecified)	-75*
O=[N+]([O-])c1ccccc1/C=N/OCc1ccccc1	-167*
COc1ccc(C2CC2C(=O)c2ccccn2)cc1 (stereo unspecified)	-73*
COc1ccccc1/C=C/C(=O)c1ccccc1	-155*
Cc1cccc(/C=N/N2CCN(c3ccccc3)CC2)c1	-140*
Cc1cc(C)cc(NC(=O)CSc2nnc(-c3ccccc3C)o2)c1	-119*
COc1ccc(C(=O)Nc2ccc3[nH]ccc3c2)cc1OC	-134*
O=C(OCc1ccccc1)c1ccc2c(c1)-c1ccccc1C2=O	-194*
Nc1c(C(=O)Nc2ccc3c(c2)OCCO3)nnn1CCc1ccccc1	-126*
CC(C)(C)c1ccc(-c2nnc(N)s2)cc1	-65*
Cc1ccc(-c2cc(=O)c3cc(Cl)ccc3[nH]2)cc1	-92*
CCC(=O)Nc1cccc(NC(=O)c2ccc3c(c2)OCCO3)c1	-105*
CCOC(=O)N1CCC(NC(=O)c2ccc3c(c2)sc2nc(-c4cccc(OC)c4)cn23)CC1	-213*
CCn1cc(NC(=O)CCl)c(C)n1	-104*
CCOc1ccccc1NC(=S)/C(=C(\[O-])c1ccc2c(c1)OCCO2)[n+]1ccc(CC)cc1	-64*
Cc1c(C(=O)Nc2cc(F)cc(F)c2)cnn1-c1ccccc1	-187*
Nc1ccc(-c2nnc(-c3ccc(N)cc3)o2)cc1	-106*
CSc1ccccc1OCc1cc(C(=O)N2CCCC2c2nonc2C)no1 (stereo unspecified)	-144*
CCc1ccc(NC(=O)C(=O)NCc2ccccn2)cc1	-144*
COc1ccc(NC(=O)COc2ccc(/C=N/n3c(C)nnc3C)cc2OC)cc1	-91*
Cc1ccc(CNC(=O)C2(S(=O)(=O)c3ccccc3)CC=CC2)cc1	-114*
O=C(Oc1ccc(/C=N/NC(=O)c2ccccn2)cc1)c1cccc(F)c1	-116*
O=c1c(-c2ccccc2)c[nH]n1-c1cccc([N+](=O)[O-])c1	-87*
CCc1ccc(NC(=S)Nc2cccc3cnccc23)cc1	-87*
CCOc1ccc(NC(=O)CSc2nccn2C)cc1	-65*
SMILES	aSyn 5UTR act
Oc1ccc(-c2nccc(-c3cccs3)n2)cc1	-157*
O=C(NNC(=O)c1ccccc1O)c1ccc(Cl)cc1	-81*
Cc1ccoc1C(=O)Nc1cccc2ccccc12	-92*
Cc1onc(NC(=O)c2ccc(Cl)cc2Cl)c1Br	-145*
CCc1n[nH]c(=S)n1/N=C/c1c(C)nn(-c2ccccc2)c1Cl	106
O=C(NCC(=O)N1CCN(c2ccccc2O)CC1)c1cccs1	-63*
CC/C(C)=N/Nc1nc(-c2cc3cccc(OC)c3oc2=O)cs1	-108*
Cc1ccc2c(c1)N=C(c1ccccc1)CC(C(Cl)Cl)=N2	-74*
CCc1nnc(NC(=O)CSc2ccc(-c3nc4ccccc4[nH]3)cn2)s1	-187*
S=C1c2ccccc2CN1c1ccccc1	-64*
COc1ccc(-c2nnc(-c3ccc(N(C)C)cc3)o2)cc1	-148*
c1ccc2oc(C3=NNC(=NC4CC4)SC3)cc2c1	-135*
O=C(Nc1ccc2nc(-c3ccccc3)oc2c1)c1ccco1	-227*
CN(C(=O)c1ccc(S(=O)(=O)c2cccc(Cl)c2)c([N+](=O)[O-])c1)C1CCCCC1	-86*
Cc1cccc(NC(=O)Nc2cccc(F)c2)n1	-119*
Cc1ccc(-c2nc3ccc(Cl)cc3n2OC(C)C(=O)O)cc1 (stereo unspecified)	-127*
CCOC(=O)c1cccc(NC(=O)/C=C/c2ccc3c(c2)OCO3)c1	106
Cc1cc(=O)oc2cc(NC(=O)c3ccccc3Cl)ccc12	-201*
O=c1nc(Nc2ccc(OCc3ccccc3)cc2)sc2ncccc12	-96*
c1ccc(-c2nc3ccccc3[nH]2)nc1	-81*
Cc1ccc(C(=O)Nc2ncc(C)s2)o1	-119*
CCc1ccc(Nc2nnc(SCC(=O)Nc3cccnc3Cl)s2)cc1	-64*
COc1ccc(C2c3ccc4ccccc4c3Oc3ncn(CCN4CCOCC4)c(=N)c32)cc1OC (stereo unspecified)	105
Nc1ccc(-c2cc(N)n(-c3ccccc3)n2)cc1	-104*
Cc1cc(C(=O)O)ccc1N/C=C1\CCCC(C)C1=O (stereo unspecified)	-131*
SMILES	aSyn 5UTR act
COc1cccc(-c2nc(CS(=O)(=O)c3ccccc3)no2)c1	-126*
O=C(NC(=S)Nc1cccnc1)c1cc2ccccc2o1	-66*
CCCn1c(N2CCN(CC(=O)c3c(C)n(C)c4ccc(OC)cc34)CC2)nc2c1c(=O)[nH]c(=O)n2C	63
CC[C@H](CO)Nc1nc(Nc2cccc(Cl)c2)c2ncn(C(C)C)c2n1	57
O=C(Nc1cccc2ccccc12)/C(Cl)=C/c1ccccc1	-81*
Cc1cccc(C(=O)NCCc2ccccc2)c1	-112*
Cn1nnnc1SCC(=O)Nc1ccc2c(c1)OCCO2	-86*
Cc1ccc(-c2csc(NC(=O)C3=COCCO3)n2)cc1	-169*
COc1ccc(C(=O)NC(=S)Nc2nc(C)cc(C)n2)cc1Br	-77*
Cc1ccc(N=C2C(=S)N(c3ccc(C)cc3)C(=N)N2/N=C/c2ccc(Cl)cc2)cc1	-156*
COc1ccc2oc(=O)c(-c3csc(Nc4cccc(O)c4)n3)cc2c1	-76*
CCOc1ccc(/C=N/NC(=O)Nc2ccccc2)cc1	-120*
BrC(=C\c1ccccc1)/C=N/N1CCN(c2ccccc2)CC1	-65*
O=C(Nc1ccc2c(c1)ncn2C1CCCCC1)c1ccco1	-117*
Oc1ccc(-c2csc(Nc3ccccn3)n2)cc1	-163*
O=C(Oc1ccccc1/C=C\C(=O)c1cc2ccccc2o1)c1cccc(F)c1	-234*
O=C(/C=C/c1ccccc1Cl)NCCc1ccccc1	-176*
COc1ccc(-c2noc(Cc3ccccc3OC)n2)cc1	-64*
N#Cc1cn(-c2ccccc2)nc1-c1ccc2c(c1)OCCO2	-184*
Cc1ccc(NC(=O)C(=O)NC2CCCCC2)cc1	-149*
CCn1cc(/C=C/C(=O)Nc2ccc(C)cc2Br)cn1	-82*
COc1ccc(Nc2oc(-c3ccccc3F)nc2C#N)cc1	-103*
COc1ccc(-c2noc(C3CCCN(C(=O)Nc4ccccc4F)C3)n2)cc1 (stereo unspecified)	-114*
CC1CCc2nc3sc4c(c3c(N)c2C1)CCCC4 (stereo unspecified)	-132*
COCCCN=C1NN=C(c2cc(C)n(Cc3ccco3)c2C)CS1	94
SMILES	aSyn 5UTR act
O=C(Nc1cccc2cccnc12)c1cc(F)c(F)cc1Cl	-74*
c1ccc2[nH]c(-c3cscn3)nc2c1	-99*
CCN(CC)c1ccc(/C=N/NC(=O)Cc2cccs2)c(O)c1	60
O=C(NCCc1ccccc1)c1ccc2c(c1)OCO2	91
COc1ccc(/C=C/c2nc(-c3ccccc3O)n[nH]2)cc1OC	-132*
CCCc1ccc(OCc2nc(-c3ccc(NC(=O)c4ccco4)cc3)no2)cc1	-119*
O=C(Nc1nc(-c2cc(Cl)sc2Cl)cs1)c1ccccc1	-85*
Cc1cc(N2CCOCC2)ccc1/C=C\[N+](=O)[O-]	-101*
N#Cc1c(-c2ccccc2)ccnc1Oc1ccccc1	-75*
Cc1ccc(-c2cc(N)nc(-c3ccccc3)c2)cc1	-87*
COc1cccc(-n2cc3c(=O)n(C)c(=O)n(C)c3c2)c1	-86*
CC(/C=C1\NC(=S)NC1=O)=C\c1ccccc1	-62*
CC1=NN(C(N)=S)C(=O)C1N=Nc1cccc(C)c1 (stereo unspecified)	-75*

Bioassay records deposited in PubChem BioAssay by Broad Institute.
